Results taken from the supplement of paper PMC6555819.

Key:
Assay in all cases: PBM binding z-score (relative to random genomic background probes); higher = stronger binding; sequences stand for … in GC…GCGATTGACAGCGTAGAATGAAGG
[1] = tested on: PPARg:RXRa DBDmut IVT, anti-RXR (DBD mutation: RXRa K156A/R161A, NR concentration 270 nM, RXRa partner concentration 90 nM)
Outline: (§1)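 Probes were double-stranded and carried 34-nt variable regions with direct-repeat seeds, single-nucleotide variants, half-site ablations and random human genomic background sequences, printed on custom Agilent 4×180K protein-binding microarrays. Arrays were incubated 1 h with ligand-free nuclear receptor dimers in PBS pH 7.4, 2% milk, 0.02% Triton X-100, 1 mM DTT, 0.2 mg/mL BSA and 0.4 mg/ml salmon testes DNA. Antibodies against each partner (one per run) detected binding, and scanned fluorescence was regression-normalized. Binding z-scores use the random background probes as reference.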

[2] = tested on: PPARg:RXRa IVT, anti-PPARg (NR concentration 270 nM, RXRa partner concentration 90 nM)
Outline: as §1

[3] = tested on: PPARg DBDmut:RXRa IVT, anti-PPARg (DBD mutation: PPARg1 K132A/R137A, NR concentration 270 nM, RXRa partner concentration 90 nM)
Outline: as §1

[4] = tested on: PPARg DBDmut IVT, anti-PPARg (DBD mutation: PPARg1 K132A/R137A, NR concentration 270 nM)
Outline: as §1

[5] = tested on: PPARg homodimer (NR concentration 180 nM)
Outline: as §1

[6] = tested on: PXR:RXRa (NR concentration 270 nM, RXRa partner concentration 90 nM)
Outline: as §1

[7] = tested on: PXR homodimer (NR concentration 270 nM)
Outline: as §1

[8] = tested on: RARa:RXR (NR concentration 270 nM, RXRa partner concentration 90 nM)
Outline: as §1

[9] = tested on: RARa homodimer (NR concentration 270 nM)
Outline: as §1

[10] = tested on: RARb:RXRa (NR concentration 270 nM, RXRa partner concentration 90 nM)
Outline: as §1

[11] = tested on: RARb homodimer (NR concentration 270 nM)
Outline: as §1

[12] = tested on: RARg:RXRa (NR concentration 270 nM, RXRa partner concentration 90 nM)
Outline: as §1

[13] = tested on: RARg homodimer (NR concentration 270 nM)
Outline: as §1

[14] = tested on: RXRa DBDmut IVT, anti-RXR (DBD mutation: RXRa K156A/R161A, NR concentration 90 nM)
Outline: as §1

[15] = tested on: THRa:RXRa (NR concentration 90 nM, RXRa partner concentration 90 nM)
Outline: as §1

[16] = tested on: THRa homodimer (NR concentration 90 nM)
Outline: as §1

[17] = tested on: VDR homodimer (NR concentration 270 nM)
Outline: as §1

[18] = tested on: RXRa homodimer (NR concentration 180 nM)
Outline: as §1

[19] = tested on: VDR:RXRa (NR concentration 270 nM, RXRa partner concentration 90 nM)
Outline: as §1

Row | Sequence | PBM binding z-score [1] | PBM binding z-score [2] | PBM binding z-score [3] | PBM binding z-score [4] | PBM binding z-score [5] | PBM binding z-score [6] | PBM binding z-score [7] | PBM binding z-score [8] | PBM binding z-score [9] | PBM binding z-score [10] | PBM binding z-score [11] | PBM binding z-score [12] | PBM binding z-score [13] | PBM binding z-score [14] | PBM binding z-score [15] | PBM binding z-score [16] | PBM binding z-score [17] | PBM binding z-score [18] | PBM binding z-score [19]
1 | CTCGAAAGGGCGTGCTCAGGTGAGTATACCAAAC | -0.316 | 0.335 | -0.537 | -0.0248 | -0.194 | -0.0546 | 0.0968 | 0.278 | -0.187 | 1.37 | 0.741 | 0.917 | 0.829 | 0.316 | 2.23 | 0.261 | -0.046 | – | –
2 | ACTAGCAGGCCAAGGGTGACTCAAGATTAGTCCG | 0.931 | 1.84 | -0.0543 | -0.633 | -0.412 | -0.0749 | -0.354 | 0.264 | -0.894 | 0.8 | 0.337 | 0.341 | 0.646 | -0.454 | 0.239 | -0.521 | -0.791 | – | –
3 | AGTCAAAGTTCATCTAGGTATCGTAAGATATGCT | 0.0537 | 2.59 | 0.906 | 0.493 | 2.49 | 5.11 | 5.44 | 3.62 | 1.32 | 4.95 | 3.84 | 5.45 | 5.99 | 4.54 | 2.8 | -0.179 | 5.25 | – | –
4 | CATACAGGGACAGCTAGGCCAGAGTAGGGACGGC | -0.69 | -0.181 | -1.17 | 0.371 | -0.647 | -0.731 | -0.605 | -0.361 | 0.0521 | 0.723 | 0.286 | 0.368 | 0.718 | -0.689 | 0.703 | 0.148 | -0.709 | – | –
5 | TAGCCTAGGTCATGCGGGCCAGTATAGTGTCGGC | 1.77 | 2.76 | -0.107 | -0.0866 | 0.667 | 1.37 | -0.724 | 2.44 | -0.846 | 3.66 | 2.89 | 3.98 | 4.4 | 0.813 | 3.02 | 0.858 | 0.814 | – | –
6 | TCTCGGATGACACGAAAGGTCAGAGCTCGACATC | 1.88 | 1.33 | 0.619 | 1.03 | 3.4 | 3.7 | 0.17 | 4.37 | 1.07 | 3.68 | 4.3 | 4.19 | 3.99 | 1.08 | 2.79 | 0.526 | 0.594 | – | –
7 | GCTTACGGGTCAAAAGTTATAGCATGAATAGAAT | 3.77 | 3.87 | 1.08 | 1.18 | 1.4 | 2.94 | 0.168 | 3.7 | 0.546 | 3.16 | 2.05 | – | 3.15 | 1.93 | 2.08 | -0.478 | 0.684 | 4.84 | 2.93
8 | CAAACTAGGTCACGAAAGGGCAAAGTCGAATGAC | 8.03 | 9.13 | 2.95 | 1.67 | 4.28 | 5.85 | 0.485 | 5.03 | 2.03 | 4.99 | 4.43 | 5.81 | 6.33 | 1.77 | 4.54 | 1.42 | 1.35 | – | –
